19 compounds from PubChem BioAssay (NCATS) can be followed below.

SMILES strings stand for the structures. Active and inactive are the calls of the source. Calls follow the shape of the full dose curve.

Test in all cases: Confirmatory Screen for Target Class Profiling of Small Molecule Inhibitors of Methyltransferases (AID 1745852); as to activity change, negative = inhibition: % is scaled to controls: 0 for no effect and ±100 for the full control effect
Test [1] concerns the target Catechol O-methyltransferase (Homo sapiens) (UniProt P21964). To be noted: MTase-Glo luminescence, SAH detection, recombinant enzyme; measured here: COMT max response; stronger effect = lower value.
Test [2] concerns the target Guanidinoacetate N-methyltransferase (Homo sapiens) (UniProt Q14353). To be noted: MTase-Glo luminescence, SAH detection, recombinant enzyme; activity change, negative = inhibition: at 57.3 µM (top of the series) unless noted; series mostly up to 57.3 µM.
For test [3], the target named is Nicotinamide N-methyltransferase (Homo sapiens) (UniProt P40261). To be noted: MTase-Glo luminescence, SAH detection, recombinant enzyme; measured here: NNMT max response; stronger effect = lower value.
Sequence of Nicotinamide N-methyltransferase (Homo sapiens) (P40261 whole entry, looked up): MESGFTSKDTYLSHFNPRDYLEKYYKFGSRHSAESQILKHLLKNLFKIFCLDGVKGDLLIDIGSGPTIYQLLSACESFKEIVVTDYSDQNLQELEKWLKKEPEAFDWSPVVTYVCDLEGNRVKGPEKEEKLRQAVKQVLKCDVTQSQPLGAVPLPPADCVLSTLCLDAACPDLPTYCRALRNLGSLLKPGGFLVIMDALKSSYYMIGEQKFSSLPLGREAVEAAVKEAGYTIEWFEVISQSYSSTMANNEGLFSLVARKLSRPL
For test [4], the target named is Phenylethanolamine N-methyltransferase (Homo sapiens) (UniProt P11086). Particulars: MTase-Glo luminescence, SAH detection, recombinant enzyme; measured here: PNMT max response; stronger effect = lower value.
Sequence of Phenylethanolamine N-methyltransferase (Homo sapiens) (P11086 whole entry, looked up): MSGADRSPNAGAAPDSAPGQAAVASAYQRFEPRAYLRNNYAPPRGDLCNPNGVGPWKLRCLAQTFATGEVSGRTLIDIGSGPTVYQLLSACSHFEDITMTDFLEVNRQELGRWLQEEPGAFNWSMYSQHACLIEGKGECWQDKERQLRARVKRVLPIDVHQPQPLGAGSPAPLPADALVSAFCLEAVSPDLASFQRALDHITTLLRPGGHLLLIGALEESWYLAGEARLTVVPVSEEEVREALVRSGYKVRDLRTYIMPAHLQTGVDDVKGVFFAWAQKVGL
Potency is read from the fitted curve at half-maximal effect.

Sequence of Catechol O-methyltransferase (Homo sapiens) (P21964 whole entry, looked up): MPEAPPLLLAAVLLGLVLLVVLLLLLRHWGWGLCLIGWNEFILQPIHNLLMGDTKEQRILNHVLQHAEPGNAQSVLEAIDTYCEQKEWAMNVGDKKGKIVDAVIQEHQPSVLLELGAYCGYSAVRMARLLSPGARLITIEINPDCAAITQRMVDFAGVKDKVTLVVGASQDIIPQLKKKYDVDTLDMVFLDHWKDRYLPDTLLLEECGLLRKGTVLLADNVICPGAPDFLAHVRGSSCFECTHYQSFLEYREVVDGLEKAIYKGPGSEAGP

As to `CNC(=O)NCCc1ncc(C)n1C1CCCCCCC1`, the activity in test [1] is 1.76%; in test [3], -4.6%; in test [4], -0.137%. Moreover, the activity change, negative = inhibition in test [2] worked out at 2.65%.

With `Cc1noc(C)c1-c1cc(-c2ccc(CN(C)C)cc2)cn2cncc12`, the activity in test [1] is -2.27%; in test [3] it was -10.7%; in test [4] it was -3.78%. The activity change, negative = inhibition in test [2] is -8.74% [at 85.7 µM].

In the case of `COc1ccccc1CNC(=O)C1(C)Cn2c(cc3ccccc32)C(=O)N1Cc1ccc(OC)c(OC)c1` (stereo unspecified), the activity in test [1] was 0%; in test [3] it was -60.4%; in test [4] it was -1.32%. In addition, the activity change, negative = inhibition in test [2] is 0%.

Take `CCCNc1cc(N2CCC(CCC(=O)NCCN3CCCCCC3)CC2)ncn1`: the activity in test [1] was 7.42%; in test [3], -8.06%; in test [4] it was 0.426%. Further, the activity change, negative = inhibition in test [2] worked out at 8.04%.

On to `O=C(NCCc1ccccc1)N1CCn2cccc2C1Cc1ccccc1` (stereo unspecified), for which the figures for the activity in test [1], in test [3] and in test [4] were 0.987%, -8.34% and -0.866%, respectively. In addition, the Potency result in test [2] was “inactive”.

Consider `Cn1ccc2c(C(=O)NCCc3cnc[nH]3)nc(-c3ccc(N4CCOCC4)cc3)cc21`, for which the activity in test [1] is -6.99%; in test [3], 2.75%; in test [4], -6.64%. Besides, in test [2], the activity change, negative = inhibition was -0.183% [at 85.7 µM].

In the case of `Cc1ccc(N(C)S(=O)(=O)c2ccc3c(c2)n(C)c(=O)n3C)cc1`, the activity is -6.35% in test [1], -47% in test [3] and -7.47% in test [4]. Besides, the Potency in test [2] is 0.192 µM (active).

For `COc1ccc(CCNc2nc3c(S(=O)(=O)c4ccccc4)nnn3c3ccccc23)cc1OC`, the activity in test [1] is -10.7%; in test [3], -17.5%; in test [4], -12.4%. Besides, the activity change, negative = inhibition in test [2] was -7.04%.

Consider `Cc1cc(F)ccc1NS(=O)(=O)c1ccc2[nH]c3c(c2c1)CCCC3`, for which the activity in test [1] was 0%; in test [3], -33.2%; in test [4] it was 0%. In addition, in test [2], the activity change, negative = inhibition came out at 0.252%.

Turning to `O=C(CCCc1nnc2n3nc(-c4ccccc4)nc3c3ccccc3n12)NCCN1CCCC1`, the activity in test [1] was 3.65%; in test [3] it was -3.84%; in test [4], 0%. The activity change, negative = inhibition in test [2] was 0%.

`CC(C)c1nccn1CCCNC(=O)c1ccc(N2CCCC(CO)C2)nc1` (stereo unspecified): the results for the activity in test [1], in test [3] and in test [4] were 2.58%, 6.68% and 5.49%, respectively. Further, the activity change, negative = inhibition in test [2] was determined as 1.26%.

For `Oc1ccc(NCCN2CCCC2)cc1`, the values for the activity in test [1], in test [3] and in test [4] were -10.9%, -12.3% and -7.62%, respectively. Moreover, the activity change, negative = inhibition in test [2] is -14.6% [at 114 µM].

On to `O=C(CCc1nnc2n(Cc3ccccc3Cl)c(=O)c3ccccc3n12)NCCc1c[nH]c2ccccc12`, for which the figures for the activity in test [1], in test [3] and in test [4] were 4.12%, -2.9% and -5.42%, respectively. Also, the activity change, negative = inhibition in test [2] turned out to be 0%.

For the compound `O=S(=O)(c1ccc(Br)cc1)c1nnn2c1nc(NCCc1c[nH]c3ccccc13)c1ccccc12`, the results for the activity in test [1], in test [3] and in test [4] were -1.9%, -1.21% and -6.06%, respectively. Also, the activity change, negative = inhibition in test [2] was -2.1%.

On to `CC1=C[C@@H](CN(CC2CC2)CC2CC2)[C@H](C(C)C)C[C@H]1Cc1nc2ccncc2[nH]1`, for which the activity is 3.81% in test [1], -1.17% in test [3] and 3.65% in test [4]. Also, the activity change, negative = inhibition in test [2] came to 4.35% [at 85.7 µM].

As to `CCCC1c2cccn2CCN1C(=O)Nc1ccc(Br)cc1` (stereo unspecified), the values for the activity in test [1], in test [3] and in test [4] were -7.6%, -18.3% and -12.2%, respectively. Besides, the activity change, negative = inhibition in test [2] is -4.2%.

Regarding `CC(=O)Nc1cccc(-c2cc3c(cn2)CN(Cc2ccccc2)CCN3)c1`, the activity in test [1] was -2.16%; in test [3], -13%; in test [4], -14.8%. Further, the activity change, negative = inhibition in test [2] came out at 0.249% [at 85.7 µM].

For `CCCC1c2cccn2CCN1C(=O)Nc1cc(Cl)c(OC)cc1OC` (stereo unspecified), the activity in test [1] was -9.49%; in test [3] it was -17.5%; in test [4], -8.84%. The activity change, negative = inhibition in test [2] is -6.89%.

Regarding `COc1ccc(-c2[nH]nc3ncc(C(=O)N4CCC(c5ccccc5)CC4)nc23)c(C)c1`, the results for the activity in test [1], in test [3] and in test [4] were -39.6%, -23.9% and -53.6%, respectively. For the same compound, in test [2], the activity change, negative = inhibition is -20.4% [at 85.7 µM].
